# The list is a sample of the results.
# aSyn UTR act – Activators via SNCA 5'UTR binding, MLPCN | alpha-synuclein 5'UTR reporter, activators screen | activity score, % (tested at 7.5 µM), hits read low | 300,000 compounds, 7.1% hits | AID 1814; in the data active means activity score below about -60%
# A number is an active result; n = inactive.
SMILES,aSyn UTR act
Cc1nn(C)c(C)c1CNC(=O)Nc1ccc(Cl)cc1,-89
COc1ccc(CN=C2NN=C(c3ccc(Cl)cc3)CS2)cc1,-103
Cc1ccc2nc(N(CCN(C)C)C(=O)c3cc(Cl)sc3Cl)sc2c1,-133
CCC(CC)c1nnc(NC(=O)C2COc3ccccc3O2)s1 (configuration not stated),-72.1
O=C(CSCc1ccc(F)cc1)Nc1ccc(F)cc1,-76.3
Cc1ccc2c(Cl)c(C(=O)NCCc3ccccc3)sc2c1,-165.8
Cn1c(SCC(=O)c2ccccc2)nnc1-c1cccc(N)c1,-62
O=C1/C(=C/c2ccccn2)SC(=S)N1CCc1ccccc1,-159
CCOc1ccc(C(=O)NC(=S)Nc2cccnc2)cc1,-135.2
c1ccc2[nH]c(SCCN3CCOCC3)nc2c1,-78
O=C(Nc1cccc(-c2ccc(N3CCOCC3)nn2)c1)c1ccccc1Cl,-110
O=C(/C=C/c1ccccc1Cl)Nc1cccnc1,-150.4
Nc1ncccc1OCc1ccc(Cl)c(Cl)c1,-149
Cc1ccc(C(=O)N(C)c2ccc(OCC(=O)N3c4ccc(C)cc4C4CN(C)CCC43)cc2)cc1 (configuration not stated),-86
Cc1cc(=O)[nH]c(N/N=C/c2cc(C)n(CC(F)(F)F)c2C)n1,-89
O=C(Nc1nc2ccccc2s1)C1CCCO1 (configuration not stated),-131.7
COc1ccc(Cl)cc1Nc1nc(N)c2ccccc2n1,-103.3
COC(=O)C1=C(CN2CCCc3ccccc32)NC(=O)NC1c1ccc(F)cc1 (configuration not stated),n
CN(Cc1nc(-c2cccc(Cl)c2)no1)C1CCOCC1,-121
Cc1cccc2sc(NNC(=O)c3ccc(S(=O)(=O)N4CCCC(C)C4)cc3)nc12 (configuration not stated),n
Cc1ccc(CNC(=O)NC2CCCCC2)cc1,-92
Cc1nc2ccc(NC(=O)N3CCCCC3)cc2s1,-106.2
CN(C)c1ccc(P(=O)(Nc2ccc([N+](=O)[O-])cc2)N2CCOCC2)c(NC(=O)c2cccs2)c1 (configuration not stated),-66.2
COc1ccc(-c2noc(CCCC(=O)NC3CCCC3)n2)cc1,n
Cc1ccccc1-c1cc2nc(C)c(C)c(=O)n2[nH]1,-101
SMILES,aSyn UTR act
Cc1ccc(CC(=O)O/N=C(\N)c2ccccn2)cc1,-89
COc1ccc(CCC(=O)N2CCc3ccccc32)cc1,-91
CC(C)(C)c1ccc(NC(=O)c2ccc(=O)[nH]n2)cc1,-102
CCOc1ccc2nc(NC(=O)CSc3nc(SC)ns3)sc2c1,-167
COc1cc(/C=N/NC(N)=S)ccc1OCc1ccc(C)cc1,-179
Cc1cc(C)nc(/N=C(\N)N2CCc3ccccc32)n1,-62
O=C(/C=C/c1c(F)cccc1Cl)Nc1cccnc1,-111
COc1ccc(-c2csc(NC(=O)c3ccc(C(C)(C)C)cc3)c2C(=O)O)cc1,n
O=C(Nc1ccc2ccccc2n1)Nc1cccs1,-62.4
CC(=O)Oc1ccc2cc(-c3ccccc3)c(=O)oc2c1,-163
Cc1ccc(NC(=O)c2ccc(OC(=S)N3CCOCC3)cc2)cc1,-74.9
COc1ccc(-c2cc(C(F)(F)F)nc(S(C)(=O)=O)n2)cc1,-102.8
Cc1ccc2nc(CCc3ccc(N)cc3)[nH]c2c1,-136
CC(=O)Nc1cccc(-c2cn3ccccc3n2)c1,-78
Cc1ccc2nc(N3C(=O)C(O)=C(C(=O)c4ccco4)C3c3cccs3)sc2c1 (configuration not stated),-186.9
CN(CCC#N)C(=O)CSc1ncnc2sc(-c3ccccc3)cc12,-106.1
CN(C)c1ccc(/C=N/c2cc(-c3ccccc3)nn2-c2ccccc2)cc1,-133.0
O=C(Nc1nc2ccc([N+](=O)[O-])cc2s1)C1CCCO1 (configuration not stated),-153
COn1c(-c2ccccc2)nc2ccc(Cl)cc21,-137.6
Cc1cc(N2Cc3ccccc3C2)ccc1C=O,-96
COc1cc(O)c(C(=O)/C=C/c2ccccc2)c(OC)c1,-163
COC(=O)c1cccc(C(=O)Nc2ccc(C)cc2Br)n1,-155
Cc1ccc(NC(=O)c2oc3ccccc3c2C)nc1,-94
O=[N+]([O-])c1cccnc1NCCc1c[nH]c2ccccc12,-123
COc1cccc(NC(=O)/C=C/c2ccco2)c1,-158
SMILES,aSyn UTR act
Oc1ccccc1C1=Nc2nc3ccccc3n2C(c2ccccc2)C1 (configuration not stated),-214
CCCn1c(C)cc(C(=O)COc2ncnc3sccc23)c1C,-149.6
COC(=O)c1cc(CSc2nc3ccccc3[nH]2)oc1C,-173
CCN(CC)S(=O)(=O)c1ccc(/C=C/C(=O)Nc2cccc(F)c2)cc1,-83.0
Cc1cc(C(=O)Nc2ccc3c(c2)OCCO3)c(C)o1,-113.4
CCC(C)(C)c1ccc(OCCCC[n+]2cccc(C)c2C)c(C(C)(C)CC)c1,n
COC(=O)c1ccc(COc2ccc(C)cc2[N+](=O)[O-])o1,-130
Cn1nc(-c2ccc(N3CCCCC3)c(NC(=O)c3ccco3)c2)c2ccccc2c1=O,n
Cc1cc(/C=C2\SC(=S)N(C)C2=O)c(C)n1-c1ccccc1O,-125.8
CC1CCC/C(=C\Nc2ccc(C(=O)O)cc2)C1=O (configuration not stated),-120.5
CCOc1ccc(-n2c(SCC(=O)Nc3ccc(Br)cc3)nc3n[nH]c(C)c3c2=N)cc1,n
Cc1cc(OCC(=O)N2CCCCCC2)ccc1[N+](=O)[O-],-148
c1ccc(-c2csc(N3CCCCCC3)n2)cc1,-139
COc1ccc(C(=O)Nc2ccc(N3CCCC3)cc2)cc1OC,-166
O=C(NC(Nc1nc2ccc([N+](=O)[O-])cc2s1)(C(F)(F)F)C(F)(F)F)c1ccccc1Cl,n
O=C1S/C(=C\c2ccc(N3CCOCC3)o2)C(=O)N1c1ccccc1,-96
CC(=O)C(Sc1nc(N2CCOCC2)nc(N2CCOCC2)n1)C(=O)Nc1ccccc1 (configuration not stated),-66.0
ClC1(Cl)CC1CSc1nc2ccccc2[nH]1 (configuration not stated),-77
Cc1cc(C(=O)Nc2ccc3c(c2)OCO3)no1,-107
O=C(C#Cc1ccccc1)c1ccc([N+](=O)[O-])cc1,-95
O=C(Nc1ccc(F)cc1)Nc1ccc(N2CCOCC2)c2nonc12,-145.0
Oc1ccc(/C=N/Nc2ccnc3cc(Cl)ccc23)c(O)c1,-226.6
Cc1ccc(/C(N)=N/OC(=O)N2CCOCC2)cc1,-62
COc1cc(SC)ccc1C(=O)OCC(=O)N1CCCC1,-74
Cc1cc(C)c2cc(C#N)c(N3CCCN(C(=S)NCCCN(C)C)CC3)nc2c1,n
SMILES,aSyn UTR act
O=C1CCC/C(=N\NC(=O)c2ccc(COc3ccccc3-c3ccccc3)cc2)C1,-71
COC(=O)c1cccc(NC(=O)Nc2ccccc2OC)c1,-65
CCN(CC)c1ccc(/C=N/NC(=O)OC(C)(C)C)cc1,-153
COc1ccc(-n2c(-c3ccc(Br)cc3)c[n+]3c2CCc2ccccc2-3)cc1,-91
Cc1cc(C)c2c(N)c(C(=O)N/N=C/c3cccnc3)sc2n1,-128.3
O=C1CC(c2ccco2)CC(O)=C1C=Nc1cc(Cl)ccc1O (configuration not stated),-143
Oc1ccc(CNc2ccccc2F)c2cccnc12,n
Oc1cccc(/C=N/N2CCN(c3ccccn3)CC2)c1,-76
Cc1cc(C(=O)CSc2nnc(N)s2)c(C)n1Cc1cccs1,n
CCOc1ccc(NC(=S)NCCCn2ccnc2)cc1,-76.7
CCCc1ccc(OCc2ccc(C(=O)NN)o2)c(OC)c1,-84
Cn1cnc2c(N/N=C/c3cccs3)ncnc21,-67
Cc1c(/C(O)=C2/C(=O)C(=O)N(Cc3cccnc3)C2c2cccs2)cnn1-c1ccccc1 (configuration not stated),-152.3
O=C(NCCS(=O)(=O)N1CCN(c2ccc(F)cc2)CC1)c1ccc(Br)o1,n
N#Cc1cnn(-c2ncnc3sc(-c4ccccc4)cc23)c1N,-65
O=C1CCCc2c1sc1nc3n(c(=O)c21)CCCCC3,-106.8
Cc1ccc(NC(=O)Nc2cccs2)nc1,-168
O=C(NCc1cccs1)Nc1ccc(Cl)cc1,-98.5
CCS/C(N)=N/N=C/c1cc(C)ccc1O,-82
CCOC(=O)C1CCN(C(=O)CCCOc2ccccc2)CC1,-120.5

# Screens (PubChem BioAssay)
